PubChem BioAssay AID1159580 (chemical genetic matrix, 2015)
Among all 5,500 compounds or so, about 2,000 (36%) were called active. Not shown: some 18% with an inconclusive outcome. Cut-off read from the data, not from the text of the source: active = normalized growth mostly below about 0.91 (no sharp cut-off); inconclusive = no clear call, values can overlap the other calls; inactive = mostly above about 0.92. Some of the results follow.

Assay: chemical genetic growth profiling, strain panel (AID 1159580);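 note: tested at 20 µM; growth read once vehicle control cultures reached saturation at 30 °C; 1 = growth at the plate median or of vehicle wells; lower values mean less growth of the strain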
Conditions: growth OD

Measured: normalized growth

C=CCN1CC[C@]23c4c5ccc(O)c4OC2C(=O)CC[C@@]3(O)[C@H]1C5 (some centres not stated)
inactive: S. cerevisiae deletion strains, locus YJR075W, strain HOC1, stronger effect = lower value 1 | S. cerevisiae deletion strains, locus YKL009W, strain mrt4, stronger effect = lower value 0.977 | S. cerevisiae deletion strains, locus YKL068W, stronger effect = lower value 0.993 | S. cerevisiae deletion strains, locus YKL085W, strain MDH1 (second series), stronger effect = lower value 1 | S. cerevisiae deletion strains, locus YKL085W, strain MDH1, stronger effect = lower value 1 | S. cerevisiae deletion strains, locus YKL160W, strain elf1, stronger effect = lower value 0.975 | S. cerevisiae deletion strains, locus YKL190W, strain CNB1, stronger effect = lower value 1 | S. cerevisiae deletion strains, locus YKR001C, strain vps1, stronger effect = lower value 0.989 | S. cerevisiae deletion strains, locus YKR026C, strain gcn3, stronger effect = lower value 0.979 | S. cerevisiae deletion strains, locus YKR091W, strain srl3, stronger effect = lower value 0.973 | S. cerevisiae deletion strains, locus YLL001W, strain dnm1, stronger effect = lower value 0.983 | S. cerevisiae deletion strains, locus YLL026W, stronger effect = lower value 0.988 | S. cerevisiae deletion strains, locus YLL041C, strain sdh2, stronger effect = lower value 0.963 | S. cerevisiae deletion strains, locus YLR027C, strain aat2, stronger effect = lower value 0.976 | S. cerevisiae deletion strains, locus YLR039C, strain RIC1, stronger effect = lower value 1 | S. cerevisiae deletion strains, locus YLR058C, strain SHM2, stronger effect = lower value 1.01 | S. cerevisiae deletion strains, locus YLR102C, strain apc9, stronger effect = lower value 0.998 | S. cerevisiae deletion strains, locus YLR113W, strain HOG1, stronger effect = lower value 0.973 | S. cerevisiae deletion strains, locus YLR221C, strain rsa3, stronger effect = lower value 0.982 | S. cerevisiae deletion strains, locus YLR258W, strain gsy2, stronger effect = lower value 0.983 | S. cerevisiae deletion strains, locus YLR262C, strain YPT6 (second series), stronger effect = lower value 0.97 | S. cerevisiae deletion strains, locus YLR262C, strain YPT6, stronger effect = lower value 1.04 | S. cerevisiae deletion strains, locus YLR268W, strain sec22, stronger effect = lower value 1.04 | S. cerevisiae deletion strains, locus YLR320W, strain mms22, stronger effect = lower value 0.969 | S. cerevisiae deletion strains, locus YLR330W, strain CHS5, stronger effect = lower value 1.01 | S. cerevisiae deletion strains, locus YLR342W, strain FKS1 (second series), stronger effect = lower value 1.01 | S. cerevisiae deletion strains, locus YLR342W, strain FKS1, stronger effect = lower value 0.962 | S. cerevisiae deletion strains, locus YLR357W, strain rsc2, stronger effect = lower value 0.939 | S. cerevisiae deletion strains, locus YLR370C, strain arc18, stronger effect = lower value 0.973 | S. cerevisiae deletion strains, locus YLR371W, strain rom2, stronger effect = lower value 0.976 | S. cerevisiae deletion strains, locus YLR384C, strain iki3, stronger effect = lower value 0.963 | S. cerevisiae deletion strains, locus YLR418C, strain cdc73, stronger effect = lower value 0.999 | S. cerevisiae deletion strains, locus YML016C, strain PPZ1, stronger effect = lower value 1.01 | S. cerevisiae deletion strains, locus YML032C, strain rad52, stronger effect = lower value 1.02 | S. cerevisiae deletion strains, locus YML120C, strain ndi1, stronger effect = lower value 0.974 | S. cerevisiae deletion strains, locus YML124C, strain tub3, stronger effect = lower value 0.991 | S. cerevisiae deletion strains, locus YMR058W, strain fet3, stronger effect = lower value 0.98 | S. cerevisiae deletion strains, locus YMR078C, strain ctf18, stronger effect = lower value 1 | S. cerevisiae deletion strains, locus YMR125W, strain sto1, stronger effect = lower value 0.936 | S. cerevisiae deletion strains, locus YMR129W, stronger effect = lower value 0.954 | S. cerevisiae deletion strains, locus YMR205C, strain PFK2, stronger effect = lower value 0.979 | S. cerevisiae deletion strains, locus YMR223W, strain ubp8, stronger effect = lower value 0.99 | S. cerevisiae deletion strains, locus YMR231W, strain pep5, stronger effect = lower value 0.977 | S. cerevisiae deletion strains, locus YMR263W, strain SAP30, stronger effect = lower value 1.02 | S. cerevisiae deletion strains, locus YMR307W, strain GAS1, stronger effect = lower value 1.05 | S. cerevisiae deletion strains, locus YNL067W, strain RPL9B, stronger effect = lower value 1.02 | S. cerevisiae deletion strains, locus YNL071W, strain lat1, stronger effect = lower value 0.956 | S. cerevisiae deletion strains, locus YNL128W, strain TEP1, stronger effect = lower value 1.01 | S. cerevisiae deletion strains, locus YNL153C, strain GIM3, stronger effect = lower value 1.02 | S. cerevisiae deletion strains, locus YNL183C, strain NPR1, stronger effect = lower value 0.941 | S. cerevisiae deletion strains, locus YNL209W, strain ssb2, stronger effect = lower value 0.945 | S. cerevisiae deletion strains, locus YNL233W, strain BNI4, stronger effect = lower value 1.03 | S. cerevisiae deletion strains, locus YNL248C, strain rpa49, stronger effect = lower value 0.948 | S. cerevisiae deletion strains, locus YNL250W, strain rad50, stronger effect = lower value 0.988 | S. cerevisiae deletion strains, locus YNL271C, strain bni1, stronger effect = lower value 0.998 | S. cerevisiae deletion strains, locus YNL298W, strain CLA4, stronger effect = lower value 1.01 | S. cerevisiae deletion strains, locus YNL307C, strain MCK1, stronger effect = lower value 0.996 | S. cerevisiae deletion strains, locus YNL322C, strain KRE1 (second series), stronger effect = lower value 0.927 | S. cerevisiae deletion strains, locus YNL322C, strain KRE1, stronger effect = lower value 1 | S. cerevisiae deletion strains, locus YNR049C, strain mso1, stronger effect = lower value 0.973 | S. cerevisiae deletion strains, locus YNR052C, strain pop2, stronger effect = lower value 1 | S. cerevisiae deletion strains, locus YOL006C, strain TOP1, stronger effect = lower value 1.07 | S. cerevisiae deletion strains, locus YOL012C, strain htz1 0.779 | S. cerevisiae deletion strains, locus YOL147C, strain pex11, stronger effect = lower value 0.996 | S. cerevisiae deletion strains, locus YOR001W, strain rrp6, stronger effect = lower value 0.97 | S. cerevisiae deletion strains, locus YOR061W, strain CKA2, stronger effect = lower value 1.02 | S. cerevisiae deletion strains, locus YOR069W, strain VPS5, stronger effect = lower value 1.01 | S. cerevisiae deletion strains, locus YOR070C, strain gyp1, stronger effect = lower value 0.964 | S. cerevisiae deletion strains, locus YOR080W, strain dia2, stronger effect = lower value 0.969 | S. cerevisiae deletion strains, locus YOR083W, strain WHI5, stronger effect = lower value 0.979 | S. cerevisiae deletion strains, locus YOR106W, strain vam3, stronger effect = lower value 0.948 | S. cerevisiae deletion strains, locus YOR136W, strain idh2, stronger effect = lower value 0.995 | S. cerevisiae deletion strains, locus YOR144C, strain elg1, stronger effect = lower value 1 | S. cerevisiae deletion strains, locus YOR184W, strain ser1, stronger effect = lower value 0.998 | S. cerevisiae deletion strains, locus YOR231W, strain MKK1, stronger effect = lower value 0.994 | S. cerevisiae deletion strains, locus YOR265W, strain rbl2, stronger effect = lower value 0.983 | S. cerevisiae deletion strains, locus YOR270C, strain vph1, stronger effect = lower value 0.935 | S. cerevisiae deletion strains, locus YOR290C, strain snf2, stronger effect = lower value 0.968 | S. cerevisiae deletion strains, locus YOR316C, strain cot1, stronger effect = lower value 0.994 | S. cerevisiae deletion strains, locus YPL051W, strain arl3, stronger effect = lower value 0.983 | S. cerevisiae deletion strains, locus YPL055C, strain LGE1, stronger effect = lower value 1.01 | S. cerevisiae deletion strains, locus YPL078C, strain atp4, stronger effect = lower value 0.968 | S. cerevisiae deletion strains, locus YPL106C, strain sse1, stronger effect = lower value 0.957 | S. cerevisiae deletion strains, locus YPL240C, strain hsp82, stronger effect = lower value 0.965 | S. cerevisiae deletion strains, locus YPL241C, strain CIN2, stronger effect = lower value 1.01 | S. cerevisiae deletion strains, locus YPL256C, strain CLN2, stronger effect = lower value 0.979 | S. cerevisiae deletion strains, locus YPR119W, strain clb2, stronger effect = lower value 1 | S. cerevisiae deletion strains, locus YPR141C, strain kar3, stronger effect = lower value 0.996 | S. cerevisiae deletion strains, locus YPR163C, strain tif3, stronger effect = lower value 0.996 | S. cerevisiae deletion strains, locus YPR167C, strain met16, stronger effect = lower value 1 | S. cerevisiae deletion strains, strain wtn01, stronger effect = lower value 1.01 | S. cerevisiae strains, strain wild type, stronger effect = lower value 1.01
